Assay outcomes from PubChem BioAssay.
Most compounds without a hit are left out; they make up all but 2.4% or so of the library.
D2 ag-1 – Beta-Arrestin HTS for Positive Allosteric Modulators of the Human D2 Dopamine Receptor: Agonists; D(2) dopamine receptor (Homo sapiens), P14416; DiscoveRx PathHunter D2 beta-arrestin, luminescence, 90 min; 100% = 57 uM dopamine signal; activation, % (no concentration beside the values); hit rate 0.084% among 360,000; AID 624465, 2012; in the data active = activation above about 40%
Target sequence (P14416 whole entry, looked up): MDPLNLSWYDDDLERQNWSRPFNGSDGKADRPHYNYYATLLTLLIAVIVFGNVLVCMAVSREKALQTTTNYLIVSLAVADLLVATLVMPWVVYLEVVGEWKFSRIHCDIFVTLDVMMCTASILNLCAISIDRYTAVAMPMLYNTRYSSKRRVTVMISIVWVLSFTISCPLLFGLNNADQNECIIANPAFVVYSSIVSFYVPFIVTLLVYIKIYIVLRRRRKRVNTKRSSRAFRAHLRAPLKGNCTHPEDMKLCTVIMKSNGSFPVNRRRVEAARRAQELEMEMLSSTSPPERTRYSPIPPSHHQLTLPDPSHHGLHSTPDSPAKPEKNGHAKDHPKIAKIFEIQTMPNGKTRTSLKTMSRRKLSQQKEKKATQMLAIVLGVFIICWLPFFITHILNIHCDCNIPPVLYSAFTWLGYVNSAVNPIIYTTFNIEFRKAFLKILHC
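Agonist mode: compounds alone added to overnight-plated D2 PathHunter cells for 90 min at 37 C, with 57 uM final dopamine (EC100) defining full response. Beta-arrestin recruitment detected by chemiluminescent reagent, read after 1 h at ambient temperature.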
D2 PAM-1 – HTS Assay for Positive Allosteric Modulators of the Human D2 Dopamine Receptor: Primary Screen for Potentiators; D(2) dopamine receptor (Homo sapiens), P14416; HEK293 T-REx D2, calcium flux, EC20 dopamine potentiation; potentiation, % at 10 µM; hit rate 0.34% among 340,000;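 active = potentiation over 3 SD above the plate norm, cut at about 30% in these data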
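Potentiation of an EC20 dopamine calcium response measured kinetically over 180 s, after a preceding 180 s compound-only read flagging agonists. Cells: inducible Hek293 Trex D2 line, 4000/well, cultured overnight at 30 C before dye loading.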
D2 ag-2 – HTS Assay for Allosteric Agonists of the Human D2 Dopamine Receptor: Primary Screen for Agonists; HEK293 T-REx D2 cells, calcium flux agonist mode; activation, % at 2 µM; hit rate 0.53% among 340,000;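 active = activation over 3 SD above normal in the single-dose calcium agonist read, cut at about 30% in these data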
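Agonism scored from kinetic calcium signal (1 read/sec, 180 s) following compound pin transfer, after a 10 s baseline. Cells: HEK293 Trex line expressing inducible D2 receptor coupled to calcium, dye-loaded after overnight culture at 30 C.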
D2 antagonist – HTS Assay for Allosteric Antagonists of the Human D2 Dopamine Receptor: Primary Screen for Antagonists; D(2) dopamine receptor (Homo sapiens), P14416; HEK293 TREx D2 cells, calcium flux, dopamine EC80; inhibition, % at 10 µM; hit rate 2% among 340,000; in the data active = inhibition above about 30%; inactive = below that, where a call was filed
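Read-out: kinetic calcium fluorescence (1 cycle/s) in inducible HEK293 T-REx D2 cells after an EC80 dopamine addition that followed 180 s compound preincubation. Loss of the dopamine response indicates antagonism.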
D2 PAM-2 – Beta-Arrestin HTS for Positive Allosteric Modulators of the Human D2 Dopamine Receptor: Potentiators. DiscoveRx D2 beta-arrestin cells, luminescence, 90 min; 100% = 57 uM dopamine signal. potentiation, % (test concentration not listed). hit rate 0.23% among 360,000. AID 624464, 2012; in the data active = potentiation above about 50%
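D2 cells co-treated with compound plus 50 nM dopamine (EC20) for 90 min at 37 deg C to detect potentiation. Beta-arrestin recruitment was read as enzyme-fragment luminescence after 1 h at ambient temperature. Full response was set by 57 uM dopamine.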
Large screens that a line does not name were inactive.

Clc1ccccc1CN1CCN(CCCc2ccccc2)CC1	D2 antagonist 65
CCCCCCCC(=O)N/N=C(\C)c1ccc(N)cc1	none (no result: D2 ag-1, D2 PAM-2)
Cn1c(=NC(=O)c2ccc(S(=O)(=O)N3CCCc4ccccc43)cc2)sc2cc(S(C)(=O)=O)ccc21	none
Cn1c2ccccc2c2c(C(=O)NCCCN3CCCC3=O)cn(C3CCCCC3)c(=O)c21	D2 PAM-1 32.5
CCOc1ccc(CN2CCN(Cc3cccc4c3OCO4)CC2CCO)cc1 (stereo not drawn)	none
Cc1cc2oc(C(=O)Nc3nc(-c4ccccc4)ns3)c(C)c2cc1Cl	none (no result: D2 ag-1, D2 antagonist, D2 PAM-2)
NC(=O)C1CCCNC1 (stereo not drawn)	D2 antagonist 46.6
CC1=C(CC(=O)c2ccc(Cl)cc2)C(=O)c2ccccc2C1=O	D2 PAM-2 55.1 (no result: D2 PAM-1, D2 ag-2, D2 antagonist)
COc1ccc(S(=O)(=O)N2CCCCCC2)cc1C(=O)N1CCCCC1	none
COc1ccc(C2c3[nH]c4ccc(OC)cc4c3CCN2C(=O)Nc2ccccc2)cc1 (stereo not drawn)	none (no result: D2 ag-1, D2 antagonist, D2 PAM-2)
O=C(c1cccc2ccccc12)C1CCCN(C(=O)CCc2cnccn2)C1 (stereo not drawn)	none
FC(F)(F)c1cccc(N2CCN(CC3CC=CCC3)CC2)c1 (stereo not drawn)	D2 antagonist 73
O=[N+]([O-])c1ccccc1NC1CCN(Cc2ccccc2)CC1	D2 antagonist 39
O=C(c1ccc(F)cc1)N1CCC(C(=O)N2CCN(Cc3ccc4c(c3)OCO4)CC2)CC1	D2 antagonist 31
Cc1ccc(Cl)cc1NC(=O)COC(=O)c1ccc(N2CCCC2)c([N+](=O)[O-])c1	D2 antagonist 57 (no result: D2 ag-1, D2 PAM-2)
Cc1ccc(C(=O)NNC(=O)c2cc(OCC(F)(F)F)ccc2OCC(F)(F)F)cc1	D2 antagonist 32 (no result: D2 ag-2)
CCOc1ccc(CNC(=O)c2cccc(NC(=O)N3CCSc4ncccc43)c2)cc1	none (no result: D2 ag-1, D2 antagonist, D2 PAM-2)
CCOC(=O)c1c(NC(=O)Nc2ccc(Cl)cc2)sc(C)c1C	D2 antagonist 35.8
CC(C)C(=O)NC(=S)Nc1ccc(S(=O)(=O)Nc2nccs2)cc1	D2 antagonist 39.0
CCOC(=O)Nc1ccc2c(c1)nc(CN1CCCCC1)n2C	D2 antagonist 31 (no result: D2 ag-1, D2 PAM-2)
C=CCNC(=O)c1onc(CSc2ccc(F)cc2)c1C(=O)O	none
Cc1ccc(C)c(NC(=S)/C(=C(\[O-])c2ccc(OC(F)F)cc2)[n+]2ccccc2)c1	D2 antagonist 30.5
O=C(CCN1CCN(CCO)CC1)Nc1ccc(OCc2ccccc2)cc1	none
O=C(NCCCNC(=O)c1c(F)cccc1F)c1c(F)cccc1F	none
CC(=O)c1c(N2CCN(Cc3ccccc3)CC2)[nH]c(-c2ccccc2)nc1=S	D2 antagonist 73
O=C(Cc1ccc([N+](=O)[O-])cc1)Nc1ccc(Cl)cc1	none
COc1ccc(OCc2cccc(C(=O)O)c2)cc1	D2 antagonist 35
Cc1ccn2c(NC3CCCCC3)c(C(C)C)nc2c1	none
c1nc(N2CCCC2)c2[nH]cnc2n1	none
CCN1CCN(c2nc(-c3ccccc3)c3ccccc3n2)CC1	D2 antagonist 58.8
CC1CN(S(=O)(=O)c2ccc(F)cc2)CN1C(=O)N1CCOCC1 (stereo not drawn)	none
CC(CN1c2ccccc2Sc2ccccc21)N(C)C (stereo not drawn)	D2 antagonist 54
O=C(CCNS(=O)(=O)c1ccc(Br)s1)NCc1ccc2c(c1)OCO2	none
NC(=O)c1ccc(N2CCNC(=O)C2)c([N+](=O)[O-])c1	none
O=C(Nc1cc(Cl)cc(Cl)c1)c1ccc(F)c(S(=O)(=O)N2CCCCCC2)c1	none (no result: D2 ag-1, D2 antagonist, D2 PAM-2)
C/C(=N\Nc1cccc([N+](=O)[O-])c1)c1cc(F)ccc1O	D2 antagonist 35
COc1cccc(C(=O)NCC(=O)N2CCC3(CC2)NCCc2[nH]cnc23)c1OC	D2 antagonist 30.4
CCN1CCN(CCC(=O)Nc2cc(C)ccc2C)CC1	none
Cc1oc(-c2cccc(Cl)c2)nc1CN1CCC(C(=O)NCCCN2CCN(c3cccc(Cl)c3)CC2)CC1	none (no result: D2 ag-1, D2 ag-2, D2 antagonist, D2 PAM-2)
COc1ccccc1N1C(=NC(=O)CCc2ccccc2)SC2CS(=O)(=O)CC21 (stereo not drawn)	none
Cc1ccsc1/C=N/N=C/c1sccc1C	none
CC(=O)Oc1ccc(N2C(=O)CCC2=O)cc1	none
CC(=O)O/N=C/c1c(N2CCOCC2)n(C)c2ccccc12	D2 PAM-2 62.2 (no result: D2 PAM-1, D2 ag-2, D2 antagonist)
Clc1ccc(-c2cc3nc(NCc4cccc(Cl)c4)ccn3n2)cc1	D2 ag-1 inconclusive (no result: D2 PAM-1, D2 ag-2, D2 antagonist)
CCn1cnc2c1c(=O)n(Cc1nnc3n1-c1ccccc1SC3)c(=O)n2Cc1ccccc1	D2 PAM-1 34
COc1ccc(CCNC(=O)CN2C(=O)c3ccccc3S2(=O)=O)cc1	D2 antagonist 34
COc1ccc(C(=O)Nc2cc3c(oc2=O)CCCC3=O)cc1	D2 PAM-1 44
CC(=O)N1c2ccc(S(=O)(=O)NCC3CCC(C(=O)Nc4ccc(C)cn4)CC3)cc2CC1C (stereo not drawn)	D2 PAM-1 34
CCc1cccc(NC(=O)C2CCN(S(=O)(=O)c3ccc4c(c3)NC(=O)CO4)CC2)c1	D2 antagonist 30
Cc1ccc(C)c(NC(=O)C2CCCN(S(=O)(=O)c3c(C)noc3/C=C/N(C)C)C2)c1 (stereo not drawn)	D2 antagonist 37
COc1ccc(C(=O)NCC(c2cccnc2)N2CCc3ccccc3C2)cc1OC (stereo not drawn)	none (no result: D2 ag-1, D2 antagonist, D2 PAM-2)
COc1ccc([C@H]2C[C@H](n3cc(-c4ccc(F)cc4)nn3)[C@@H](O)CN2C(=O)C2CCCCC2)cc1	none (no result: D2 PAM-1, D2 ag-2, D2 antagonist)
OCc1nc2ccccc2n1CC(O)Cn1ccc2ccccc21 (stereo not drawn)	D2 PAM-1 32
Cc1cccc(N2CCN(CCCNC(=O)c3sc4ncccc4c3-n3cccc3)CC2C)c1 (stereo not drawn)	none (no result: D2 ag-1, D2 antagonist, D2 PAM-2)
